The text below walks through data of PubChem BioAssay (NCI).

This is part of a sample that, as a whole, favours compounds with a hit. Of some 83,000 tested, about 20% had one in any assay.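 A percent growth of 40 corresponds to 60% growth inhibition; 0 means no net growth; -100 means all cells died. Active threshold: below 10.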 Values without a mark were called inactive. Activity calls are given as the source filed them.

Some test systems named below: NCI-H23 lung; NCI-H226 lung; NCI-H460 lung; HOP-92 NSCLC; NCI-H522 lung; A549/ATCC NSCLC; 786-0 renal; COLO 205 colon; DU-145 prostate; K-562 leukemia; MALME-3M melanoma; MDA-MB-231 breast; RXF 393 renal; SF-268 CNS; SF-295 CNS; SF-539 CNS; UACC-257 melanoma; M14 melanoma; NCI-H322M lung; HOP-62 NSCLC.
Experiment in all cases: NCI-60 one-dose screen, 48 h (100 = growth as untreated, 0 = no growth, -100 = all killed)
Settings in all cases: 10 µM unless noted

As for `CN=C(N)N/N=C(\c1ccccc1)c1ccc(Br)cc1`, the growth in the assay on NCI-H23 lung is 21%; with NCI-H226 lung, 15.6%; in the assay with NCI-H460 lung it was 6.18% (active); with HOP-92 NSCLC it was 32.2%; in the assay on NCI-H522 lung it was -29.9% (active); with A549/ATCC NSCLC, 9.47% (active). For the same compound, the growth in the assay with 786-0 renal was 13.4%; with COLO 205 colon it was -55.6% (active); in the assay with DU-145 prostate, -9.2% (active); in the assay on K-562 leukemia, -6.02% (active); in the assay with MALME-3M melanoma it was 25.9%; in the assay on MDA-MB-231 breast, -9.39% (active). Moreover, the growth is -0.626% (active) in the assay with RXF 393 renal; 11.9% in the assay with SF-268 CNS; -46% (active) with SF-295 CNS; -19.2% (active) with SF-539 CNS; 47.2% in the assay on UACC-257 melanoma; -13.1% (active) with M14 melanoma.
Consider `O=[N+]([O-])c1ccc(N2CCN(Cc3ccccc3)CC2)c2c1no[n+]2[O-]`, for which the growth was 13% in the assay with NCI-H23 lung; 69.7% in the assay on NCI-H322M lung; -31.7% (active) in the assay with HOP-62 NSCLC; -70.8% (active) with NCI-H460 lung; 25.6% in the assay with HOP-92 NSCLC; -74.1% (active) with NCI-H522 lung. The growth in the assay on A549/ATCC NSCLC was -40.2% (active); in the assay with 786-0 renal it was -4.19% (active); in the assay on COLO 205 colon it was -88.2% (active); in the assay with DU-145 prostate, 26.8%; with K-562 leukemia it was -43.5% (active); in the assay on MALME-3M melanoma, 13.5%. Besides, the growth was -3.1% (active) in the assay with MDA-MB-231 breast; -5.34% (active) in the assay on RXF 393 renal; -1.56% (active) in the assay with SF-268 CNS; 6.45% (active) in the assay on SF-295 CNS; 0.0788% (active) in the assay on SF-539 CNS; 55.9% with UACC-257 melanoma. For the same compound, in the assay on M14 melanoma, the growth was 30.3%.
Turning to `CC(=O)N1CC(=O)NC1=S`, the growth with NCI-H23 lung was 98.3%; in the assay on NCI-H322M lung, 102%; with HOP-62 NSCLC, 97.7%; in the assay on NCI-H460 lung it was 103%; in the assay on HOP-92 NSCLC, 102%; with NCI-H522 lung, 92.2%. In addition, the growth in the assay on A549/ATCC NSCLC was 94.9%; in the assay with 786-0 renal, 102%; in the assay with DU-145 prostate, 105%; in the assay on K-562 leukemia, 97.4%; in the assay with MALME-3M melanoma it was 95%; in the assay with MDA-MB-231 breast it was 98.3%. The growth with RXF 393 renal was 104%; in the assay on SF-268 CNS it was 98.2%; in the assay on SF-295 CNS it was 102%; with SF-539 CNS, 101%; in the assay with UACC-257 melanoma, 90.4%; in the assay on M14 melanoma, 95.1%.
On to `O=C1C=CC(=O)N1c1ccc(O)cc1`, for which the growth in the assay on NCI-H23 lung was 103%; in the assay with NCI-H226 lung, 101%; in the assay with NCI-H460 lung it was 104%; in the assay on NCI-H522 lung, 104%; with A549/ATCC NSCLC, 103%; in the assay on 786-0 renal, 98.3%. For the same compound, the growth in the assay on COLO 205 colon is -37% (active); with DU-145 prostate, 117%; in the assay with K-562 leukemia, 91.1%; with MDA-MB-231 breast, 94.7%; with RXF 393 renal, 110%; in the assay on SF-268 CNS, 109%. Moreover, the growth was 114% in the assay with SF-295 CNS, 111% in the assay with SF-539 CNS, 106% in the assay with UACC-257 melanoma and 105% in the assay on M14 melanoma.
As for `Cc1nc([N+](=O)[O-])c(Sc2nncc(-c3ccccc3)n2)n1C`, the growth in the assay with NCI-H23 lung was 82.1%; in the assay on NCI-H226 lung, 80.1%; with NCI-H460 lung, 110%; with HOP-92 NSCLC, 93.1%; in the assay on NCI-H522 lung it was 95.2%; in the assay on A549/ATCC NSCLC it was 95.9%. The growth was 94% with 786-0 renal; 74.5% in the assay with COLO 205 colon; 67.3% in the assay with DU-145 prostate; 89.7% in the assay with K-562 leukemia; -7.36% (active) with MALME-3M melanoma; 92.6% in the assay on MDA-MB-231 breast. Moreover, the growth in the assay with SF-268 CNS is 93.5%; in the assay with SF-295 CNS, 144%; in the assay with SF-539 CNS, 106%; in the assay on UACC-257 melanoma, 29.8%; with M14 melanoma, 88.2%.
For the compound `CC(=O)OC1CC2CCC1(C)C2(C)C` (stereo not drawn), the growth with NCI-H23 lung was 104%; with NCI-H226 lung, 103%; in the assay with NCI-H460 lung it was 105%; in the assay with HOP-92 NSCLC, 84.1%; in the assay with A549/ATCC NSCLC, 101%; with 786-0 renal, 111%. Moreover, the growth with COLO 205 colon is 108%; in the assay with DU-145 prostate, 110%; in the assay with MALME-3M melanoma, 98.7%; in the assay on MDA-MB-231 breast it was 101%; in the assay on RXF 393 renal it was 114%; with SF-268 CNS, 104%. Further, the growth was 94.5% in the assay with SF-295 CNS, 104% with SF-539 CNS, 99.6% in the assay on UACC-257 melanoma and 106% with M14 melanoma.
On to `Cc1ccc2cccc(OC(=O)Nc3cccc(C(F)(F)F)c3)c2n1`, for which the growth is 37.1% with NCI-H23 lung; 67.7% in the assay with NCI-H226 lung; 27.5% in the assay with NCI-H460 lung; 37.2% with NCI-H522 lung; 42.7% in the assay on A549/ATCC NSCLC; 78.6% with 786-0 renal. Also, the growth in the assay with COLO 205 colon was 62.3%; in the assay on DU-145 prostate, 71.1%; in the assay with K-562 leukemia, 33.5%; in the assay on MALME-3M melanoma, 82%; with MDA-MB-231 breast, 86.6%; in the assay with RXF 393 renal it was 95.6%. For the same compound, the growth is 95% in the assay with SF-268 CNS; 6.24% (active) with SF-295 CNS; 96.4% in the assay on SF-539 CNS; 87.3% in the assay on UACC-257 melanoma; 85.5% with M14 melanoma.
Consider `COC(=O)C(=[N+]=[N-])C(=O)c1ccc([N+](=O)[O-])o1`, for which the growth is 77.6% in the assay on NCI-H23 lung; 89.7% in the assay on HOP-62 NSCLC; 94% with NCI-H460 lung; 83.1% with HOP-92 NSCLC; -61.8% (active) in the assay on NCI-H522 lung; 65.2% in the assay on A549/ATCC NSCLC. Besides, the growth in the assay on 786-0 renal was 107%; in the assay on COLO 205 colon, 23%; with DU-145 prostate, 104%; in the assay on K-562 leukemia, 81.6%; in the assay on MALME-3M melanoma, 25.4%; in the assay with MDA-MB-231 breast, 97.6%. Also, the growth with RXF 393 renal is 81.3%; with SF-268 CNS, 92.4%; in the assay with SF-295 CNS, 108%; in the assay with SF-539 CNS, 104%; with UACC-257 melanoma, 61.5%; in the assay on M14 melanoma, 89.6%.
`CCN(CC)CCNC(Cc1ccccc1)c1ccc(OCc2ccccc2)cc1` (stereo not drawn): the growth in the assay on NCI-H226 lung is 88.2%; in the assay on HOP-62 NSCLC it was 92.8%; in the assay with NCI-H460 lung it was 65.1%; in the assay on NCI-H522 lung, 73.6%; with A549/ATCC NSCLC, 69.6%; in the assay on 786-0 renal, 57.4%. For the same compound, the growth in the assay with COLO 205 colon is 54.2%; with DU-145 prostate, 98.5%; in the assay on K-562 leukemia, 14.9%; in the assay with MALME-3M melanoma, 88.6%; in the assay on MDA-MB-231 breast, 50%; with RXF 393 renal, 63.4%. Also, the growth in the assay on SF-268 CNS was 84.5%; with SF-295 CNS, 74.5%; in the assay on SF-539 CNS it was 57%; in the assay with UACC-257 melanoma, -40.7% (active); in the assay on M14 melanoma, -29.6% (active).
Consider `CC(CSc1n[nH]c(=S)s1)c1ccccc1` (stereo not drawn), for which the growth in the assay with NCI-H23 lung is 106%; in the assay on NCI-H322M lung, 118%; with NCI-H460 lung, 114%; in the assay on NCI-H522 lung, 79.3%; with A549/ATCC NSCLC, 103%; with 786-0 renal it was 111%. Further, the growth in the assay on COLO 205 colon is 105%; in the assay on DU-145 prostate, 117%; with K-562 leukemia, 103%; in the assay with MALME-3M melanoma it was 110%; with MDA-MB-231 breast, 103%; in the assay on RXF 393 renal it was 118%. The growth is 109% in the assay with SF-268 CNS; 106% in the assay on SF-295 CNS; 119% in the assay with SF-539 CNS; 112% in the assay with UACC-257 melanoma; 106% in the assay with M14 melanoma.
